Measured values reported in PubChem BioAssay (NCI).
“And” between values parts separate entries of the source, which are not always exact repeats. Identical values can stand only once. This is part of a sample that, as a whole, favours compounds with a hit. Of some 79,000 tested, about 15% had one in any assay. Some compounds were tested as several samples or in several runs, with calls that do not always agree. The source made the active and inactive calls. No stated cut-off is given here; in the data, active means growth inhibition above about 70%; inactive means the rest.

Legend:
[1] = NCI Yeast Anticancer Drug Screen. Data for the rad50 strain (AID 155);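 further: 0% = growth of vehicle-only cultures of the same strain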; conditions: S. cerevisiae rad50 strain growth inhibition, stronger effect = higher value; at 50.0 µM unless noted
In short: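 Growth of the mutant yeast was measured after compound exposure and referenced to vehicle-treated cultures.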

[2] = NCI Yeast Anticancer Drug Screen. Data for the mec2-1 strain (AID 157); conditions: S. cerevisiae mec2-1 strain, stronger effect = higher value; at 50.0 µM unless noted
In short: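 Vehicle-treated cultures served as reference for growth inhibition of compound-exposed mec2-1 yeast.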

[3] = NCI Yeast Anticancer Drug Screen. Data for the sgs1 mgt1 strain (AID 161);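 further: 0% = growth of cultures given vehicle only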; conditions: S. cerevisiae sgs1 mgt1 strain, stronger effect = higher value; at 50.0 µM unless noted
In short: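 Genetically altered yeast, compound exposure, growth inhibition relative to vehicle.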

[4] = NCI Yeast Anticancer Drug Screen. Data for the cln2 rad14 strain (AID 165);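 further: 0% = growth equal to vehicle treated cultures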; conditions: S. cerevisiae cln2 rad14 strain, stronger effect = higher value; at 50.0 µM unless noted
In short: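 Each compound was tested on cln2 rad14 yeast. Inhibition of growth was calculated against vehicle-exposed controls.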

[5] = NCI Yeast Anticancer Drug Screen. Data for the bub3 strain (AID 167); conditions: S. cerevisiae bub3 mutant strain, stronger effect = higher value; at 50.0 µM unless noted
In short: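 Whole-cell yeast assay. The mutant strain was incubated with compounds, and growth inhibition was determined by comparison with vehicle-treated cells.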

[6] = NCI Yeast Anticancer Drug Screen. Data for the mlh1 rad18 strain (AID 175); conditions: S. cerevisiae mlh1 rad18 strain growth inhibition, stronger effect = higher value; at 50.0 µM unless noted
In short: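 Vehicle-treated cultures served as the reference for growth inhibition in a yeast strain carrying DNA damage repair alterations exposed to each compound.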

Row | Compound | growth inhibition [1] | growth inhibition [2] | growth inhibition [3] | growth inhibition [4] | growth inhibition [5] | growth inhibition [6]
1 | COc1cccc2cc3c(cc12)C(=O)C(C)=C(C)C3=O | -1.65% (inactive) | -3.6% (inactive) | -3.45% (inactive) | -9.25% (inactive) | 6.8% (inactive) | 2.55% (inactive)
2 | Nc1cccc(OCCCCCOc2cccc(N)c2)c1 | -35.1% (inactive) | -40.3% (inactive) | -5.75% (inactive) | 6.6% (inactive) | -34.5% (inactive) | -20.4% (inactive)
3 | CCC(C)C(NC(=O)Cc1ccccc1)C(=O)O (stereo not drawn) | 4.55% (inactive) | -9.45% (inactive) | -4.1% (inactive) | -23.2% (inactive) | 8.95% (inactive) | 5.75% (inactive)
4 | Cc1[nH]c2ccccc2c1/C=C/c1c[nH]c2ccccc12 | 22% (inactive) | 29.9% (inactive) | 27.1% (inactive) | 15.8% (inactive) | 55.5% (inactive) | 40.4% (inactive)
5 | CCc1ccc2nccc(NCCCN(C)C)c2c1[N+](=O)[O-] | 3.55% (inactive) | -13.4% (inactive) | 6.7% (inactive) | 15.2% (inactive) | -17.7% (inactive) | 13.5% (inactive)
6 | Cc1ccc(S(=O)(=O)Nc2ccccc2-c2nc3ccc(C)cc3c(=O)o2)cc1 | -5.35% (inactive) | -24.7% (inactive) | -7.8% (inactive) | 2.9% (inactive) | -7.55% (inactive) | -13.7% (inactive)
7 | O=C1CCC(=O)N1CNc1cccc(NCN2C(=O)CCC2=O)c1 | -5.35% (inactive) | -30.9% (inactive) | 11.9% (inactive) | 10.5% (inactive) | 3.9% (inactive) | -4.6% (inactive)
8 | OC12c3ccccc3C1CCCCCCCCCC21OCCCO1 (stereo not drawn) | -2.65% (inactive) | -19.8% (inactive) | -42.6% (inactive) | 6.4% (inactive) | -30.4% (inactive) | -23.6% (inactive)
9 | CCCc1ccc(C)c(CCC)c1O | -5.95% (inactive) | -10.9% (inactive) | -5.1% (inactive) | -17.3% (inactive) | -4.05% (inactive) | 4% (inactive)
10 | CN(C)c1ccc(-c2c3ccccc3nc3ccccc23)cc1 | -19.4% (inactive) and -12.1% (inactive) | 9.35% (inactive) and -6.05% (inactive) | 14.2% (inactive) and -14.2% (inactive) | 0.05% (inactive) and -26.1% (inactive) | 9.95% (inactive) and -16.1% (inactive) | -4.7% (inactive) and 5.8% (inactive)
11 | Nc1nc2cc3nc(N)c(N)nc3cc2nc1N | -6.4% (inactive) | 14.7% (inactive) | 13.1% (inactive) | 34.9% (inactive) | 13.2% (inactive) | 15.1% (inactive)
12 | Cc1ccc(NC(=O)c2cccc(OP(=O)(O)Nc3ccc(C)cc3)c2)cc1 | -13.7% (inactive) | 2.7% (inactive) | 2.8% (inactive) | 17% (inactive) | -0.95% (inactive) | -17% (inactive)
13 | C=C(C)C(=O)O[C@H]1[C@H]2[C@H](OC(=O)[C@H]2C)[C@H](O)[C@@H](C)[C@@H]2C=CC(=O)[C@]21C | 31.3% (inactive) | 30.5% (inactive) | 69.8% (inactive) | 47.2% (inactive) | 57.4% (inactive) | -31.1% (inactive)
14 | Cc1cc(=O)[nH]c(NNC(C#N)c2cccc([N+](=O)[O-])c2)n1 (stereo not drawn) | -18.5% (inactive) | -11.1% (inactive) | -31.1% (inactive) | -12.8% (inactive) | -7.4% (inactive) | -39.5% (inactive)
15 | CCOC(=O)C(CCc1ccccc1[N+](=O)[O-])(CCc1ccccc1[N+](=O)[O-])C(=O)OCC | 12.3% (inactive) | -0.7% (inactive) | 6.35% (inactive) | -9% (inactive) | 10.7% (inactive) | 37.7% (inactive)
16 | CC(=O)NCCc1c[nH]c2ccc(Cl)cc12 | -33.5% (inactive) | 21.4% (inactive) | -27.4% (inactive) | -11.6% (inactive) | 26.8% (inactive) | -10.1% (inactive)
17 | Cc1cc(O)c(C)cc1O | 16.1% (inactive) | 5.5% (inactive) | -2.85% (inactive) | 6.5% (inactive) | -7.95% (inactive) | 21.6% (inactive)
18 | O=C(O)CCCl | -8.95% (inactive) and -10.8% (inactive) | 7.65% (inactive) and -16.2% (inactive) | 25.1% (inactive) and -18.3% (inactive) | -27.1% (inactive) and -34.2% (inactive) | -6.1% (inactive) and -0.9% (inactive) | 29.3% (inactive)
19 | CC(C)(C)OC(=O)COc1ccc(NC(=O)COc2ccc(Cl)c(Cl)c2)cc1 | -17.4% (inactive) | -22.2% (inactive) | -10.2% (inactive) | -28.8% (inactive) | -1.8% (inactive) | -8.6% (inactive)

Row | Compound | growth inhibition [1] | growth inhibition [2] | growth inhibition [3] | growth inhibition [4] | growth inhibition [5] | growth inhibition [6]
20 | COc1ccc(OC)c(NC(=O)C(=O)C(C(C)=O)c2nc3ccc(Cl)cc3[nH]c2=O)c1 (stereo not drawn) | -12.8% (inactive) | 7.75% (inactive) | -15.5% (inactive) | 12% (inactive) | 2.5% (inactive) | -7.35% (inactive)
21 | Cc1c(Cl)cccc1C(=O)O | -3.15% (inactive) | 10.7% (inactive) | 3.65% (inactive) | -3.15% (inactive) | -10% (inactive) | 27.6% (inactive)
22 | COc1cccc(C2C(C(=O)Nc3cc(=O)n(C)c(=O)n3C)=C(C)NC(C)=C2C(=O)Nc2cc(=O)n(C)c(=O)n2C)c1O | -15.1% (inactive) | 13% (inactive) | 13.4% (inactive) | 12.2% (inactive) | 2.55% (inactive) | 14.8% (inactive)
23 | CCC(O)c1ccc(OCc2ccccc2)c(OC)c1 (stereo not drawn) | 7.35% (inactive) | -2.1% (inactive) | 24.6% (inactive) | -43.1% (inactive) | -4.05% (inactive) | 2.25% (inactive)
24 | CC(=O)c1ccccc1OB(F)F | 10.2% (inactive) | -11.2% (inactive) | 8.8% (inactive) | -4.45% (inactive) | 1.05% (inactive) | -11.9% (inactive)
25 | CCOC(=O)c1c(C)nc(C)c(C(=O)OCC)c1-c1ccc(N(C)C)cc1 | 3.7% (inactive) and -7.5% (inactive) | 1.75% (inactive) and 1.25% (inactive) | 84% (active) and -1.3% (inactive) | -4.4% (inactive) and -6.05% (inactive) | 1.8% (inactive) and -14.7% (inactive) | 4.05% (inactive) and 5.25% (inactive)
26 | Cc1cc2ccccc2c(N=Cc2cc(Br)cc(Br)c2O)c1C#N | 59.8% (inactive) | 87.5% (active) | 96.8% (active) | 60.2% (inactive) | 83.8% (active) | 97.8% (active)
27 | C=C1C(=O)C23CC1CCC2C12CO[C@H](O)[C@H]1C(C)(C)[C@H](OC(C)=O)C[C@H]2OC3=O (stereo partly drawn) | 4.75% (inactive) | 4.15% (inactive) | 1.8% (inactive) | 6.1% (inactive) | 0.85% (inactive) | -76.2% (inactive)
28 | CC(C)(C(N)C(=O)O)C(N)C(=O)O (stereo not drawn) | 16.4% (inactive) | 4.8% (inactive) | -17.4% (inactive) | -11.9% (inactive) | -3.55% (inactive) | -8.8% (inactive)
29 | CC1Cc2c(n[nH]c2CC2CC(=O)NC(=O)C2)C(C)C1 (stereo not drawn) | 8.6% (inactive) | -2.35% (inactive) | 4% (inactive) | -15.7% (inactive) | 29.4% (inactive) | 17.8% (inactive)
30 | O=C1c2ccccc2C(=O)N1CN1C(=O)c2ccccc2S1(=O)=O | 24.1% (inactive) | 15.6% (inactive) | 29.4% (inactive) | 24.2% (inactive) | 19.4% (inactive) | 34.9% (inactive)
31 | Brc1ccc(SSc2ccc(Br)cc2)cc1 | -12.8% (inactive) and 3.2% (inactive) | 13.1% (inactive) and -10.3% (inactive) | 3.45% (inactive) and 5.3% (inactive) | -18.4% (inactive) and -5.5% (inactive) | -3.15% (inactive) and 9.8% (inactive) | 18.8% (inactive) and 2.65% (inactive)
32 | C#CCN(N=O)C(=O)NCCCCC(NC(C)=O)C(=O)NCc1ccccc1 (stereo not drawn) | 3.4% (inactive) | -16.9% (inactive) | -16.9% (inactive) | 5% (inactive) | -16.2% (inactive) | -15.1% (inactive)
33 | COC(=O)CCC(=O)Nc1cc(C)ccc1C | -6.3% (inactive) | -19.9% (inactive) | -7.6% (inactive) | 4.5% (inactive) | -2.25% (inactive) | -12.2% (inactive)
34 | Nc1ncc2c(=O)[nH][nH]c(=O)c2n1 | 34.9% (inactive) | 31.6% (inactive) | 16.6% (inactive) | 12.4% (inactive) | 3.4% (inactive) | -5.5% (inactive)
35 | C[N+]12CCCCC1C(CN1C(=O)c3ccccc3C1=O)CCC2 (stereo not drawn) | 0.65% (inactive) | -6.05% (inactive) | 35.7% (inactive) | 10.9% (inactive) | 28.8% (inactive) | -40% (inactive)
36 | CC(=O)OCCN(CCOC(C)=O)CCOC(C)=O | -8.4% (inactive) | -3.5% (inactive) | -3.4% (inactive) | -52.3% (inactive) | -3.4% (inactive) | 18.5% (inactive)
37 | CCCCCCCCCCCCCCCCCC(=O)N/N=C/c1cc(C(C)(C)C)c(O)c(C(C)(C)C)c1 | -32.6% (inactive) | 13.7% (inactive) | -14.1% (inactive) | -35.2% (inactive) | -1.1% (inactive) | 2.45% (inactive)
38 | Cc1[nH]c(=O)[nH]c(=O)c1CCO | -8.9% (inactive) | -2.6% (inactive) | -4.25% (inactive) | -29.4% (inactive) | -28.3% (inactive) | -13.4% (inactive)
